Reference: PubChem BioAssay (NCATS)
Inconclusive results are not listed. Entries that show only a call come without a potency. Calls of active or inactive are those of the source. Unless noted, the call rests on the fitted dose curve; in most records, active means well fitted curve in the direction sought with a large enough effect; inconclusive means small, poorly fitted or top-dose-only effect, or another doubt; inactive means no such curve, though single readings can be large; an effect the other way counts as inactive or inconclusive.

How the values were obtained:
[1] = target: Calcium and integrin-binding protein 1 (Homo sapiens) (UniProt Q99828); assay: Primary qHTS for Identification of Calcium Integrin Binding Protein 1 (CIB1) Competitor (AID 1508620);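 further: GST tagged CIB1 binding a fluorescein labelled alphaIIb integrin peptide tracer; top concentration of the series differs between compounds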
Chain of Calcium and integrin-binding protein 1 (Homo sapiens) (Q99828 whole entry, looked up): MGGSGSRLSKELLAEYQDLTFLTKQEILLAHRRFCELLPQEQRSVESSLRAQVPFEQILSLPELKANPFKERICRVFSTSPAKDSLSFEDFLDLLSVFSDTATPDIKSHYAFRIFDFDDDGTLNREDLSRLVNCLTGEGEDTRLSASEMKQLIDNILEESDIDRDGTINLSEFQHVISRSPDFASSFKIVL
Procedure, shortened: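 Fluorescence polarization competition: CIB1-GST (1 uM final) preincubated with compound 15 min at room temperature, then FITC-labeled alphaIIb peptide (100 nM final) added for another 15 min. Polarization read at Ex 480/Em 540.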

[2] = target: N-terminal Xaa-Pro-Lys N-methyltransferase 1 (Homo sapiens) (UniProt Q9BV86); assay: Confirmatory qHTS for Inhibitors of N-terminal methyltransferase 1 (NTMT1): MTaseGlo Assay (AID 1645874); further: nearly all actives have a fitted effect of over 65% in size; further: potency means the concentration at half of the fitted maximal effect;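 on activity change, negative = inhibition: luminescence from SAH made as NTMT1 methylates SPKRIA peptide using SAM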
Chain of N-terminal Xaa-Pro-Lys N-methyltransferase 1 (Homo sapiens) (Q9BV86 whole entry, looked up): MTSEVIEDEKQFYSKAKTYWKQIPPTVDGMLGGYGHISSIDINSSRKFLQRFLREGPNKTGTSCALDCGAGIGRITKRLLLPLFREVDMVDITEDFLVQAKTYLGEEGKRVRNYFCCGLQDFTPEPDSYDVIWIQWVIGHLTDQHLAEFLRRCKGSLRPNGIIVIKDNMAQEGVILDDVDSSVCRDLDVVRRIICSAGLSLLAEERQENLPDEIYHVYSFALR
Procedure, shortened: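 Luminescent MTase-Glo read-out of SAH. 125 nM NTMT1, 100 uM SAM, 1 uM SPKRIA substrate, 30 min RT reaction after 15 min compound preincubation. Normalized to no-enzyme and DMSO controls; Hill fit.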

[3] = target: Lysosomal acid glucosylceramidase (Homo sapiens) (UniProt P04062); assay: Glucocerebrosidase-p2 (AID 348; in the data active means potency below about 10 µM; further: potency means the concentration at half of the fitted maximal effect); details: purified GBA, blue fluorogenic substrate, 40 min
Chain of Lysosomal acid glucosylceramidase (Homo sapiens) (P04062 whole entry, looked up): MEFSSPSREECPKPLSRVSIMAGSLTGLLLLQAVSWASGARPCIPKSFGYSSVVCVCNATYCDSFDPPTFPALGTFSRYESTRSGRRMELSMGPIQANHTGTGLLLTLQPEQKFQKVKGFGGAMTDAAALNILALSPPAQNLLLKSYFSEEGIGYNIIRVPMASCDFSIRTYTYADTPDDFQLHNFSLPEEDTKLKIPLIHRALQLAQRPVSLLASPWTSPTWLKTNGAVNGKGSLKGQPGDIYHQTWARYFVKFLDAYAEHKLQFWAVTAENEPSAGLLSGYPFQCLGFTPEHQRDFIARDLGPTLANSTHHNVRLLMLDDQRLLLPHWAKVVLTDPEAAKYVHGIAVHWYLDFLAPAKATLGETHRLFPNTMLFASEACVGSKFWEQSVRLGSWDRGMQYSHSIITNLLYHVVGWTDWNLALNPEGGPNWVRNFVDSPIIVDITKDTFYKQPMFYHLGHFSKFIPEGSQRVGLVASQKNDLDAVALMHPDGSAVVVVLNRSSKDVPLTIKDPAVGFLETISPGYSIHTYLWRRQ
Procedure, shortened: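 Compounds titrated from 0.6 nM upwards against 0.2 nM enzyme in pH 5.9 citric acid/KH2PO4, taurocholate, tween-20; blue fluorogenic substrate 80 uM, 40 min room temperature, stopped and read Ex 365/Em 440 for AC50.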

[4] = AP1 Signaling Pathway (AID 357; active means well fitted curve in either direction with a large enough effect, not every such curve was filed as active;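 further: ME-180 reporter cells stimulated with EGF at its EC50 level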); details: ME-180 AP-1-bla reporter, EGF-induced, beta-lactamase ratio, 5 h; at 7.69 µM (top of the series) unless noted
Procedure, shortened: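 AP-1-bla ME-180 cells, Opti-MEM + 0.5% dialyzed FBS, plated overnight 37 °C. Cpd titration + EC50 EGF, 5 h 37 °C. CCF4 2.5 h RT; ex 405, em 460/530 ratio → %activity, AC50.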

[5] = target: Cytochrome P450 1A2 (Homo sapiens) (UniProt P05177); assay: p450-cyp1a2 (AID 410; calls by dose curve; further: potency means the concentration at half of the fitted maximal effect)
Chain of Cytochrome P450 1A2 (Homo sapiens) (P05177 whole entry, looked up): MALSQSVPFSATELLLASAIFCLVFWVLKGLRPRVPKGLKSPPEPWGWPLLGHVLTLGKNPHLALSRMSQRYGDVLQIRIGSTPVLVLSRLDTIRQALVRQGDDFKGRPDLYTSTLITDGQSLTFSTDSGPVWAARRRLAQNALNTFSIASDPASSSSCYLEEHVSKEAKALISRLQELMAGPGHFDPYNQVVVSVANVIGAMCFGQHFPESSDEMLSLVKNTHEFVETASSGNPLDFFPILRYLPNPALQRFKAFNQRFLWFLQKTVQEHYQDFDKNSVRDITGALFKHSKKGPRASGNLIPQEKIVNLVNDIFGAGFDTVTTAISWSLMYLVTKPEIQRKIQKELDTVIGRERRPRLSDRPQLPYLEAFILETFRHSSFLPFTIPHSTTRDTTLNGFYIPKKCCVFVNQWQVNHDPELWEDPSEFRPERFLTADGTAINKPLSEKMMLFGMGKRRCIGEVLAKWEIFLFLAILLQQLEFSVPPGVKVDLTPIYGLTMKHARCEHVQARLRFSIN
Procedure, shortened: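 20nM CYP1A2 with 100uM Luciferin-ME (at Km) in 100mM KPO4; compound preincubated 10 min, NADPH regeneration added, 60 min at room temperature. Luciferin quantified by luminescence after detection reagent; normalized to 57 uM furafylline.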

[6] = NFAT Signaling Pathway (AID 444; active means well fitted curve in either direction with a large enough effect, not every such curve was filed as active;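 further: carbachol stimulus at about its EC50 of 1 µM final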); details: Jurkat NFAT-bla M1, carbachol, beta-lactamase ratio, 5 h; at 7.69 µM (top of the series) unless noted
Procedure, shortened: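 Jurkat cells carrying an NFAT-driven β-lactamase reporter and co-transfected muscarinic M1 receptor were treated with compound plus carbachol (1 uM final, an EC50 level) for 5 h at 37 °C. CCF4 loading followed for 1 h at RT; 460/530 nm ratio gave %activity.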

[7] = Stat Signaling Pathway (AID 446; active means well fitted curve in either direction with a large enough effect, not every such curve was filed as active;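 further: ME-180 cervical cancer cells given 40 pM IL-6 alongside compound; SIE-controlled beta-lactamase reporter measured as 460/530 nm FRET emission ratio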); details: ME-180 SIE beta-lactamase reporter, IL-6 stimulated, 5 h; at 7.69 µM (top of the series) unless noted
Procedure, shortened: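 ME-180 SIE-bla cells; overnight plating; cpd + IL-6 40 pM, 5 h, 37 C; LiveBLAzer 2.5 h RT; 460/530 nm emission ratio. Normalized to 300 pM IL-6 and 125 nM JAK inhibitor controls.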

[8] = target: Glucocorticoid receptor (Homo sapiens) (UniProt P04150); assay: GR-EFC Redistribution (AID 451; calls by dose curve; further: potency means the concentration at half of the fitted maximal effect); details: CHO-K1 GR-EFC translocation, beta-gal luminescence, 2 h
Chain of Glucocorticoid receptor (Homo sapiens) (P04150 whole entry, looked up, the tested form may be a part): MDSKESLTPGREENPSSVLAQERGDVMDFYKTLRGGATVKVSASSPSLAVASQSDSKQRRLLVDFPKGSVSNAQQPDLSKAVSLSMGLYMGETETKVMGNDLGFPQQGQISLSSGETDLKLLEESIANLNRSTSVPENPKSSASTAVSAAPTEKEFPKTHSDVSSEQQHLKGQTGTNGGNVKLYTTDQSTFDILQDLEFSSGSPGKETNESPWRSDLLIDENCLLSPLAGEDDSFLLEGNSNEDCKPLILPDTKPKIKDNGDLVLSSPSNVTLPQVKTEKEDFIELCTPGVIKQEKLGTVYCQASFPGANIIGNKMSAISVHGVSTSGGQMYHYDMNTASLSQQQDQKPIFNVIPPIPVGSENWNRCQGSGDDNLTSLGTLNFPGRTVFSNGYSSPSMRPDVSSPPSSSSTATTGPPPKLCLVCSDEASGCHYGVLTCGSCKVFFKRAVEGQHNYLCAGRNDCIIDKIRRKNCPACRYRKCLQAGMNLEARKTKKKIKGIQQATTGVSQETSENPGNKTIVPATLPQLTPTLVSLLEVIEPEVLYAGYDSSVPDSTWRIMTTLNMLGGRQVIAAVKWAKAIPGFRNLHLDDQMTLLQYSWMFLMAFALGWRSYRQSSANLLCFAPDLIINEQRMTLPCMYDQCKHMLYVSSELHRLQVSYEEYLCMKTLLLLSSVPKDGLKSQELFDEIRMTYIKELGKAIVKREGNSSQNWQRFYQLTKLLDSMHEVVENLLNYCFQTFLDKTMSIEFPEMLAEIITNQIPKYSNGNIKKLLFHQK
Procedure, shortened: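 CHO-K1 cells stably expressing nuclear-localized β-gal enzyme acceptor and GR fused C-terminally to the enzyme donor fragment; ligand-driven nuclear translocation restores β-gal by complementation. Compounds titrated up to 46 uM final, 2 h at 37 °C; luminescence read.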

[9] = target: Mitogen-activated protein kinase 10 (Mus musculus) (UniProt Q61831); assay: JNK3 AlphaScreen Assay (AID 530; active means well fitted curve in either direction with a large enough effect, not every such curve was filed as active;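 further: kinase came from lysate of stimulated human HepG2 cells; signal reports phosphorylation of biotinylated GST-cJun 1-79 at Ser73 with 10 µM ATP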)
Procedure, shortened: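 Inhibitors reduce antibody binding to phosphorylated biotin-cJun, lowering AlphaScreen luminescence. Lysates from HepG2 cells pre-activated by IL-1beta plus TNF-alpha supplied JNK3; compounds were titrated.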

[10] = target: 3',5'-cyclic-AMP phosphodiesterase 4B (Homo sapiens) (UniProt Q07343); assay: qHTS Assay for Inhibitors of PDE-IV (AID 607; active means well fitted activation curve with a large enough effect in the main read-out, with a control signal flat, not every such curve was filed as active)
Chain of 3',5'-cyclic-AMP phosphodiesterase 4B (Homo sapiens) (Q07343 whole entry, looked up): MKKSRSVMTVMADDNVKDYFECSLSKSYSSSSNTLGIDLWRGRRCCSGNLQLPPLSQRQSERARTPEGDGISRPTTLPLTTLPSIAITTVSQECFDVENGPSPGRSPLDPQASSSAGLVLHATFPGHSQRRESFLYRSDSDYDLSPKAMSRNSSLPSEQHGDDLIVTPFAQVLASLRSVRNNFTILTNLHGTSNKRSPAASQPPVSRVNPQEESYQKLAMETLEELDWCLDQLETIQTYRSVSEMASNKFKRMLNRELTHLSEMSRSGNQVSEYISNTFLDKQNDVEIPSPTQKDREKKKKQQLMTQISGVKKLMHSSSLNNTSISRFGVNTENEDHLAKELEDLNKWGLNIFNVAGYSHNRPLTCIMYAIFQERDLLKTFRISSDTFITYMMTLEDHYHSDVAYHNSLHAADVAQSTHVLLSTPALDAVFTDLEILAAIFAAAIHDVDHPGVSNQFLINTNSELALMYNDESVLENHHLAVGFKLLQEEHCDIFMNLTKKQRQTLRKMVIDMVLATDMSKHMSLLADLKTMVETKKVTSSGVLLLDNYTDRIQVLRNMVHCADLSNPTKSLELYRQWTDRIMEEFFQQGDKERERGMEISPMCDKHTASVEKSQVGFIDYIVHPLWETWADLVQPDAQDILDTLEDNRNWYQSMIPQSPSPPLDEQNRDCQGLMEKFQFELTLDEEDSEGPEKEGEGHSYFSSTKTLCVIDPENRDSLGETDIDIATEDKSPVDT
Procedure, shortened: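 ACTOne HEK293 cells carry a modified cAMP-gated CNG channel and express endogenous PDE4; plated 1000 cells/well, compounds up to 22.9 uM final. Membrane-potential dye fluorescence (ex 535/em 590) was read; parental cells received 10 uM forskolin + 100 uM RO 20-1724.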

[11] = target: Cytochrome P450 2D6 (Homo sapiens) (UniProt P10635); assay: qHTS Assay for Inhibitors and Substrates of Cytochrome P450 2D6 (AID 891); further: potency means the concentration at half of the fitted maximal effect; nearly all actives have a fitted effect of over 60% in size
Chain of Cytochrome P450 2D6 (Homo sapiens) (P10635 whole entry, looked up): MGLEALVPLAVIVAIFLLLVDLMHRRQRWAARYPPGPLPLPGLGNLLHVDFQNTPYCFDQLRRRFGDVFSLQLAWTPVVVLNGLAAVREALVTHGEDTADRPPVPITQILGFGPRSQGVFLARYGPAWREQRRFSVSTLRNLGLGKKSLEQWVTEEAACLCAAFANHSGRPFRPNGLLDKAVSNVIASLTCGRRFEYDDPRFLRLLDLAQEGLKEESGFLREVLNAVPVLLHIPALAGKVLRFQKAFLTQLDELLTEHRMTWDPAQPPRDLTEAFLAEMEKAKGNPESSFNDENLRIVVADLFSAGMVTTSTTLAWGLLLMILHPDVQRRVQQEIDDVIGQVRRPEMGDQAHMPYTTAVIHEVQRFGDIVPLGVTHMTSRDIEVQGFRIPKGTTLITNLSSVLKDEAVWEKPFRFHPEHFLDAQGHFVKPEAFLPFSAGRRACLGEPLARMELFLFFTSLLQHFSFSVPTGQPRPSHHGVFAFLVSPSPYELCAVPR
Procedure, shortened: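 Human CYP2D6 (5 nM) with 30 uM Luciferin-ME EGE (at Km) in 100 mM KPO4, compound preincubated 10 min, then NADPH regeneration system for 60 min at room temperature. Luciferin read by luminescence; normalized to 1.43 uM quinidine.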

[12] = Confirmation and Secondary Assay for Modulators of Hemoglobin Beta Chain Splicing at IVS2 654 locus (AID 910)
Procedure, shortened: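 HeLa cells stably carrying EGFP interrupted by mutant beta-globin IVS2-654 intron (CMV-driven) were treated with compound for 2 days at 37C; corrected splicing was scored as total peak GFP intensity per well (488 nm excitation, 500-520 nm emission).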

[13] = Confirmation and Secondary Assay for Modulators of Hemoglobin Beta Chain Splicing at IVS2 705 locus (AID 930);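 further: HeLa cells stably expressing the EGFP-705 splicing reporter; GFP fluorescence per well restored by corrected splicing of the IVS2-705 intron in EGFP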
Procedure, shortened: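 Read-out: total peak GFP fluorescence per well (488 nm excitation, 500-520 nm emission) by laser-scanning cytometry. Cells: HeLa EGFP-705 splicing reporter, 2 days compound exposure in Optimem/2% FCS.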

[14] = qHTS Assay for Lipid Storage Modulators (AID 1519; calls by dose curve); details: Drosophila S3 cells, BODIPY lipid droplet/cell ratio, laser cytometry, cells loaded with oleic acid
Procedure, shortened: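 Cells seeded at 5,000 per well were treated with compounds over a concentration series and loaded with oleic acid (400 uM, as added). Lipid droplet fluorescence (488 nm excitation, 500-530 nm channel) was read by laser-scanning cytometry and normalized to 20 uM Triacsin C.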

[15] = target: Ubiquitin carboxyl-terminal hydrolase 1 (Homo sapiens) (UniProt O94782); assay: Inhibitors of USP1/UAF1: Pilot qHTS (AID 504865);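 further: rhodamine fluorescence freed from ubiquitin-rhodamine substrate followed over time; top concentration of the series differs between compounds; nearly all actives have a fitted effect of over 35% in size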
Chain of Ubiquitin carboxyl-terminal hydrolase 1 (Homo sapiens) (O94782 whole entry, looked up): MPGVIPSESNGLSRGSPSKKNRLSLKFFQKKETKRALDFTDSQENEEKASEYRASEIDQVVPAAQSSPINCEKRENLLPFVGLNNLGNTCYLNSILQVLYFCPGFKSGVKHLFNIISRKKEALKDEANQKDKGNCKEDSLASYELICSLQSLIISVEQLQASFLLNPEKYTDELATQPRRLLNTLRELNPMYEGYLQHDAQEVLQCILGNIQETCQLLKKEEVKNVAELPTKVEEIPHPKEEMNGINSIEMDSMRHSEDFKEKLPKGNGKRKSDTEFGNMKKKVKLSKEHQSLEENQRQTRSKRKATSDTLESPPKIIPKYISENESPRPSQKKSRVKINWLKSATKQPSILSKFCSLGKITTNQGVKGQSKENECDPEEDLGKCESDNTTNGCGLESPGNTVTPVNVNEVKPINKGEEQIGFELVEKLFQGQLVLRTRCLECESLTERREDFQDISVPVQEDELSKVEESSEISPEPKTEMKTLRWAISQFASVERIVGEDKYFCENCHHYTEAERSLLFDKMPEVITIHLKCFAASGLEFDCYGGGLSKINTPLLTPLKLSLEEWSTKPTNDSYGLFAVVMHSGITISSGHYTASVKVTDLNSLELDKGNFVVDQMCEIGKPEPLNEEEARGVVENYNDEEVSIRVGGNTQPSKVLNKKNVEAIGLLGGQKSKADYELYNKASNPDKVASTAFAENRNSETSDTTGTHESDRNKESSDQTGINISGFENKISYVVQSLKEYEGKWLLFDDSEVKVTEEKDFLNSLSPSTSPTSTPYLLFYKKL
Procedure, shortened: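 In 50mM HEPES pH 7.8 containing 0.5mM EDTA, 1mM TCEP, 0.1 mg/ml BSA and 0.01% Tween-20, 1nM USP1/UAF1 is exposed to compound for 15 min, then Ub-Rho (150nM final) is added and fluorescence is read over time.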

[16] = Primary qHTS for small molecule stabilizers of the endoplasmic reticulum resident proteome: Secreted ER Calcium Modulated Protein (SERCaMP) assay (AID 1508630)
Procedure, shortened: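 GLuc-SERCaMP-expressing SH-SY5Y cells, pretreated 16 h with compound, are challenged with thapsigargin to empty ER calcium stores; after 4 h, coelenterazine is added directly to the medium and luminescence is imaged.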

[17] = target: Tyrosine-protein kinase Yes (Homo sapiens) (UniProt P07947); assay: qHTS for small molecule inhibitors of Yes1 kinase: Primary Screen (AID 686947); further: potency means the concentration at half of the fitted maximal effect; nearly all actives have a fitted effect of over 60% in size
Chain of Tyrosine-protein kinase Yes (Homo sapiens) (P07947 whole entry, looked up): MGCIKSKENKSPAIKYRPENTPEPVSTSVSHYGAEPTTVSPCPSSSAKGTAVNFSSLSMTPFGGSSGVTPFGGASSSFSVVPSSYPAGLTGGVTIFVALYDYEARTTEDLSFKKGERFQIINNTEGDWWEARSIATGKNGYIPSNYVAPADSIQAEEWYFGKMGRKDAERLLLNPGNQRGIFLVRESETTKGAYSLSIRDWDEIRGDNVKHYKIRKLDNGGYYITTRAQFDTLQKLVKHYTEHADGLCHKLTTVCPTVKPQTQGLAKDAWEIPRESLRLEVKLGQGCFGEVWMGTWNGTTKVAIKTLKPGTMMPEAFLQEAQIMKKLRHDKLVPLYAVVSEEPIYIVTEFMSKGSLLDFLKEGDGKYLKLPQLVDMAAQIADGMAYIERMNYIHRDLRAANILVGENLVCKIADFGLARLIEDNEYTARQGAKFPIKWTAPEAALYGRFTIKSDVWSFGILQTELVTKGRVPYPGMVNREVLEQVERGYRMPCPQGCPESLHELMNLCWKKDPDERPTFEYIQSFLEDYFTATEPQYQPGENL
Procedure, shortened: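 Yes1 (4 nM) preincubated 20 min with compound, then 60 min room-temperature reaction with 0.1 mM ATP and 0.3 mg/mL poly(E4Y) in pH 7.5 Tris, 10 mM MgCl2. ADP measured by ADP-Glo luminescence, normalised to enzyme/no-enzyme controls.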

[18] = qHTS for small molecule inhibitors of Yes1 kinase: Counter Assay (AID 686950);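 further: no kinase present so only ADP-Glo detection of a fixed ADP amount is tested; luminescence from ADP-Glo reporting ADP in a fixed ATP and ADP mixture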
Procedure, shortened: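 Enzyme-free ADP-Glo interference check: compounds were preincubated 20 min in buffer, then an ATP/ADP mix (0.08 mM ATP, 0.02 mM ADP final) was added for 60 min at room temperature before two-step ADP-Glo luminescence detection.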

Question: For `Cc1cc2c(s1)c1c(C)nn(Cc3ccccc3F)c(=O)c1n2C`, which Potency [1] is on record?
Answer: The Potency was “inactive”.

Question: For `CCNC(=O)c1ccc(-c2ccc3ncnc(NCc4nccs4)c3c2)o1`, which Potency [1] is on record?
Answer: The Potency was “inactive”.

Question: With `COc1cccc(CNc2ccc(S(=O)(=O)Nc3ccc(-c4ccccc4)cc3)cc2)c1O` as the compound, how does the Potency [1] read?
Answer: The Potency was “inactive”.

Question: Which Potency [1] does the source give for `CC(C)Oc1ccc(C(=O)Nc2ccc(-c3nc4ccccc4[nH]3)cc2)cc1` here?
Answer: Its Potency is “inactive”.

Question: For `COc1cc(F)c(S(=O)(=O)N2CCCN(S(=O)(=O)c3ccc4c(c3)OCCO4)CC2)c(F)c1`, which Potency [1] is on record?
Answer: Its Potency is “inactive”.

Question: Which Potency [1] does the source give for `N=c1c2c(ncn1-c1ccccc1)Oc1ccc3ccccc3c1C2c1ccc2c(c1)OCO2` (configuration not stated) here?
Answer: The Potency was “inactive”.

Question: With `Cc1ccc(CNc2cccc(N3CCCCC3)c2)cc1` as the compound, how does the Potency [1] read?
Answer: The Potency was “inactive”.

Question: Which Potency [1] does the source give for `Cc1cc2c(s1)c1cnn(Cc3ccc(SC(F)(F)F)cc3)c(=O)c1n2C` here?
Answer: Its Potency is “inactive”.

Question: With `CN(C)c1ccccc1-c1csc(N2CCC(C(N)=O)CC2)n1` as the compound, how does the Potency [1] read?
Answer: Its Potency is “inactive”.

Question: With `Cc1cccc(CNc2ccc(S(=O)(=O)Nc3nccs3)cc2)c1O` as the compound, how does the Potency [1] read?
Answer: The Potency was “inactive”.

Question: Which Potency [1] does the source give for `c1nc(N2CCCCC2)c2cc(-c3ccc4c(c3)OCO4)ccc2n1` here?
Answer: The Potency was “inactive”.

Question: With `O=[S+]([O-])(Nc1ccccc1)c1ccc(NCc2cccc(C(F)(F)F)c2Cl)cc1` as the compound, how does the Potency [1] read?
Answer: Its Potency is “inactive”.

Question: Which Potency [1] does the source give for `CC(C)Oc1ccc(-c2csc(N3CCC(C(N)=O)CC3)n2)cc1` here?
Answer: The Potency was “inactive”.

Question: With `S=P(c1ccccc1)(c1ccccc1)c1c[n+](C/C=C/c2ccccc2)c2ccccn12` as the compound, how does the Potency [1] read?
Answer: The Potency was “inactive”.

Question: With `Cc1ccc2nc3sc(C(=O)N4CCCCC4)cc3cc2c1` as the compound, how does the Potency [1] read?
Answer: Its Potency is “inactive”.

Question: For `Cc1ccc(NC(=O)CN2C(=O)N/C(=C\c3cccn3-c3ccc(P(=O)(O)O)cc3)C2=O)cc1`, which Potency [1] is on record?
Answer: The Potency was “inactive”.

Question: For `Cc1cc(NC(=O)Nc2nnc(-c3cccnc3)s2)ccc1Br`, which Potency [1] is on record?
Answer: The Potency was “inactive”.

Question: Which Potency [1] does the source give for `O=C(OCC#CCSc1nnc(-c2cccc3ccccc23)o1)c1sccc1Cl` here?
Answer: Its Potency is “inactive”.

Question: With `CC(=O)Nc1ccc(S(=O)(=O)Nc2cccc3cccnc23)cc1` as the compound, how does the Potency [1] read?
Answer: The Potency was “inactive”.

Question: For `COc1ccc(C2c3c(ncn(CCc4ccccc4)c3=N)Oc3ccc4ccccc4c32)cc1OC` (configuration not stated), which Potency [1] is on record?
Answer: The Potency was “inactive”.

Question: What does the source list for `COc1cc(Nc2nc(-c3ccncc3)nc3ccccc23)ccc1N1CCN(C)CC1`?
Answer: Potency [1]: inactive; Potency [2]: 17 µM (active)

Question: For `O=C(NCCc1ccccc1)C1CCN(c2nc(-c3ccc(Br)cc3)cs2)CC1`, which Potency [1] is on record?
Answer: The Potency was “inactive”.

Question: And the Potency [2]?
Answer: The Potency was “inactive”.

Question: Which Potency [1] does the source give for `CC(C)(C)c1ccc(CSc2nc3ncc(Br)cc3[nH]2)cc1` here?
Answer: Its Potency is “inactive”.

Question: Which Potency [1] does the source give for `COc1ccc(C2=Nn3c(nnc3-c3ccccc3F)SC2)cc1OC1CCCC1` here?
Answer: Its Potency is “inactive”.

Question: What about the Potency [2] of the same compound?
Answer: Its Potency is 24.5 µM (active).

Question: What does the source list for `NC(=O)C1CCN(c2nc(-c3ccc4c(c3)CCO4)cs2)CC1`?
Answer: Potency [1]: inactive; Potency [2]: inactive

Question: What does the source list for `c1nc(N2CCNCC2)c2cc(-c3ccc4c(c3)OCO4)ccc2n1`?
Answer: Potency [3]: > 11.4 µM (inactive); activity change, negative = inhibition [4]: -9.83% (inactive); Potency [5]: 2 µM (active); activity change, negative = inhibition [6]: -0.53% (inactive); activity, negative = inhibition [7]: 1.4% (inactive); Potency [8]: > 46 µM (inactive); outcome [9]: inactive; Potency [10]: inactive; Potency [11]: 2.51 µM (active); outcome [12]: inactive; outcome [13]: inactive; activity change, negative = inhibition ([14]; at 57.5 µM (top of the series)): 13.1% (inactive); max response ([14]; measured here: cell count channel max response): 9.51%; max response ([14]; measured here: lipid channel max response): 19.9%; Potency [15]: inactive; Potency [1]: inactive; Potency [16]: inactive

Question: Which Potency [1] does the source give for `O=S(=O)(Nc1ccc(O)c2ncccc12)c1ccccc1F` here?
Answer: The Potency was “inactive”.

Question: What about the Potency [2] of the same compound?
Answer: Its Potency is “inactive”.

Question: With `CCN(Cc1cccs1)c1ncnc2ccc(-c3ccc4c(c3)OCO4)cc12` as the compound, how does the Potency [1] read?
Answer: Its Potency is “inactive”.

Question: For `O=C1Nc2ccc(C(=O)c3ccco3)cc2/C1=C/c1cc(Cl)c(O)c(Cl)c1`, which Potency [17] is on record?
Answer: Its Potency is 0.463 µM (active).

Question: What about the outcome [18] of the same compound?
Answer: The outcome was “inactive”.

Question: And the Potency [1]?
Answer: The Potency was “inactive”.

Question: And the Potency [2]?
Answer: Its Potency is 2.4 µM (active).

Question: Which results are given for `CC(=O)Nc1sc2c(c1-c1ccc3scnc3c1)CCNC2`?
Answer: Potency [1]: inactive; Potency [2]: 44.7 µM (active)

Question: With `Cc1nc(C)c(-c2ccc3ncnc(NCc4ncc[nH]4)c3c2)s1` as the compound, how does the Potency [1] read?
Answer: The Potency was “inactive”.

Question: And the Potency [2]?
Answer: The Potency was 39.8 µM (active).
